Screening data (PubChem BioAssay)
Wnt bcat act: Wnt/beta-catenin pathway activators, primary screen, cell-based, plate reader, single point | Wnt/beta-catenin reporter cell assay, activator | activation, % at 9.35 µM | hit rate 1.2% among 300,000 | AID 743398, 2014; in the data active = activation above about 30%, passing the limit was not always enough; inconclusive = no clear call, values can overlap the other calls;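 also: 0% = neutral control wells and 100% = positive control wells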
esBAF inh: Bmi1 luciferase reporter increase in mESCs, primary screen, esBAF inhibitor project, mouse ES cells, Bmi1 luciferase knock-in, single point. 24 h; 100% = twice the neutral-well signal. reporter increase, % at 12.5 µM. hit rate 2% among 350,000. AID 602393, 2012; in the data active = activation above about 40%; inconclusive = no clear call, values can overlap the other calls;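 also: 0% = median of the plate's neutral control wells and 100% = double that signal; a rise in the Bmi1 reporter signal indicates esBAF inhibition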
MITF act: activators of MITF-driven TRPM1 promoter reporter, primary screen, cell-based, SK-MEL-5, luciferase, single point; SK-MEL-5 TRPM1-promoter luciferase, 24 h; % of positive control, neutral wells = 0; activation, % at 12.5 µM; hit rate 0.75% among 300,000; AID 588334, 2011;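 active = mean activation of at least 80% with every replicate also reaching 80%; inconclusive = mean reaches 80% but some replicate falls short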;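 also: 0% = neutral control wells and 100% = parthenolide positive control wells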
SMARCA2 act: SMARCA2 (BRM) function activators, primary screen, cell-based, luminescence, high throughput | MG213 cells, MMTV-luciferase reporter, dexamethasone, overnight | activation, % at 9.1 µM | hit rate 1% among 370,000 | AID 652017, 2013; in the data active = activation above about 7.8%;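 also: 0% = vehicle wells and 100% = reference activator wells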
HSF1 inh: HSF1 inhibitors in luciferase reporter cells, primary screen, cell-based, NIH3T3, luminescence | NIH3T3-HGL HSE-luciferase, MG132-induced, luminescence 8 h; stronger effect = lower value | activity change, negative = inhibition, % at 7.5 µM (by protocol) | hit rate 0.77% among 300,000 | AID 2098, 2009;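 active = more than half of replicate wells show activity change below -50%, luminescence cut by over half; inconclusive = some wells, but at most half, below -50%; inactive = no replicate well below -50%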;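 also: luciferase reports HSF-1 transcriptional activity via heat shock element; 0% = median of DMSO wells and -100% = zero luminescence signal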
HSF-1 act: HSF-1 activators, primary screen, NIH3T3-HGL cells, MG132 stress, luminescence, single point. NIH3T3-HGL HSF-1 luciferase reporter, 8 h; 100% = twice DMSO control signal. activation, % at 9 µM. hit rate 1.7% among 300,000. AID 504408, 2011;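 active = mean replicate activation of at least 50% with a set share of replicates each reaching 50%; inconclusive = only one of those two conditions met; inactive = mean below 50% and too few replicates reaching it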;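 also: 0% = median of the neutral control wells and 100% = twice that signal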
Numbers without * were called inactive; ? = inconclusive; nt = no result shown. Compounds with a hit are over-represented: about 4.3% of the library has one in this group of screens.

SMILES	Wnt bcat act	esBAF inh	MITF act	SMARCA2 act	HSF1 inh	HSF-1 act
CC(C)c1cn(CC[C@H]2CC[C@@H](NC(=O)C3CCC3)[C@H](CO)O2)nn1	nt	-1	nt	nt	nt	nt
C[C@@H]1CCCCO[C@@H](CN(C)C(=O)NC2CCCCC2)[C@H](C)CN([C@H](C)CO)C(=O)c2cc(NS(=O)(=O)c3cccs3)ccc2O1	nt	9	nt	nt	nt	nt
CC(C)c1ccc(NC(=O)c2cccc(Br)c2)cc1	56*	nt	71	6	38	78*
c1ccc(COc2ccccc2CNC2CCCC2)cc1	-3	nt	7	-1	24	58*
COC(=O)C[C@H]1CC[C@@H]2[C@@H](COc3ccc(NC(=O)c4ccc(F)cc4)cc3C(=O)N2C)O1	nt	-1	nt	nt	nt	nt
CO[C@@H]1CN(C)C(=O)c2ccc(NC(=O)C3CC3)cc2OC[C@H](C)N(CCC(F)(F)F)C[C@H]1C	nt	1	nt	nt	nt	nt
S=c1nc(-c2ccccc2)oc2c1CCCC2	74*	nt	56	-3	20	?
Cc1nn(C)c(C)c1/C=C/C(=O)c1ccccc1	nt	nt	60	3	0	14
O=C(COc1ccc2ccccc2c1Br)Nc1cccnc1	20	1	114*	4	8	41
O=C1C(=O)c2ccc(-c3ccccc3)cc2-c2ccccc21	nt	-85	-104	-4	-95*	-95
COc1ccc(CNC(=O)Nc2ccccc2)cc1	29	29	60	2	9	21
C[C@@H]1CN([C@@H](C)CO)C(=O)c2cc(NC(=O)NC3CCCCC3)ccc2O[C@@H]1CN(C)Cc1ccc(-c2ccccc2)cc1	nt	2	nt	nt	nt	nt
CCCCC(=O)Nc1ccc(C(=O)NCCc2ccc(S(N)(=O)=O)cc2)cc1	nt	1	4	6	-68*	-73
Cc1ccccc1S(=O)(=O)N1CC[C@@H]2[C@H](CO)Nc3ccc(-c4ccccc4)cc3[C@@H]21	nt	-3	nt	nt	nt	nt
O=C(CNc1cccc(F)c1)N1CCc2ccccc2C1	36*	51*	?	5	7	19
CC1CCN(C(=O)Cn2nnc(-c3cccs3)n2)CC1	5	48*	38	1	21	23
CCN(CC)C(=O)CSC1=N/C(=C/c2ccco2)C(=O)N1c1ccc(OC)c(Cl)c1	0	nt	0	1	45	67*
COc1ccc(CN2C[C@H](C)[C@@H](OC)CN(C)C(=O)c3cc(NC(C)=O)ccc3OC[C@@H]2C)cc1	nt	-1	nt	nt	nt	nt
Cc1ccccc1-c1nc2ccccc2[nH]1	nt	58*	57	6	24	28
CCc1cccc(CC)c1NC(=O)/C(C#N)=C/c1ccccc1C(F)(F)F	nt	nt	-89	-1	67	83*
CN1CCN(c2ccc(NC(=O)COc3ccccc3[N+](=O)[O-])cc2)CC1	-3	nt	-8	1	-2	-5
O=C(Nc1cccs1)Nc1ccc(Br)cc1F	15	11	25	0	36	60*
Cc1cc(C(=O)CSc2nnnn2C)c(C)n1-c1cccc(F)c1	nt	17	98*	4	-5	-10
CC(c1ccccc1)c1nnc(NC(=O)Nc2ccccc2)s1 (centres undefined)	0	8	-11	4	13	26
CCCN1[C@H](C(=O)OC)[C@@H](CO)[C@@H]2Cn3c(ccc(-c4ccccc4OC)c3=O)[C@@H]21	nt	-3	nt	nt	nt	nt
SMILES	Wnt bcat act	esBAF inh	MITF act	SMARCA2 act	HSF1 inh	HSF-1 act
Cc1ccc2oc(C(=O)N(C)Cc3ccc(C)o3)c(C)c2c1	3	23	38	-1	2	15
Cc1ccc(NC(=S)NC(=O)C2CCCCC2)c(Br)c1	10	63*	70	1	nt	nt
CNC[C@@H]1Oc2c(NC(=O)NC(C)C)cccc2C(=O)N([C@@H](C)CO)C[C@@H]1C	nt	-2	nt	nt	nt	nt
O=C(CCCN1C(=O)c2cccc3cccc(c23)C1=O)Nc1ccon1	0	nt	8	3	49	113*
CCC(=O)N1[C@@H]2CN(C(=O)c3cccc(OC)c3)c3ccccc3[C@@H]2[C@@H]1CO	nt	0	nt	nt	nt	nt
COC(=O)Cc1c(C)c2ccc(OC(=O)c3ccccc3)cc2oc1=O	nt	10	18	-2	27	61*
COC(=O)C1=NN(C(=O)c2ccc(C)cc2)C(O)(c2ccc(Cl)cc2)C1 (centres undefined)	nt	nt	nt	nt	120	147*
Cc1cc(C(=O)C(=O)O)c(C)n1-c1ccc(Cl)cc1	-1	-2	4	-5	-4	-1
COc1ccc2nc(NC(=O)c3ccc4ncsc4c3)sc2c1	nt	67*	?	nt	16	29
CN(C)c1ccc(C(=O)/C=C/c2cccnc2)cc1	-1	63*	2	2	22	52*
O=[N+]([O-])c1cc(Br)cc(C=Nc2ccc3c(c2)OCO3)c1O	6	-8	1	-3	-7	2
COc1cccc(-c2nc(-c3ccccn3)no2)c1	-28	nt	nt	-5	-10	-12
O=C(O)c1ccc(N/N=C/c2cn(Cc3ccccc3F)c3ccccc23)cc1	13	54*	73	2	-64*	-70
COCC1CCN(C(=O)c2cc(COc3cncc(Cl)c3)on2)C1 (centres undefined)	2	-1	1	-1	0	-7
Cc1noc(C)c1NC(=O)N(C)C[C@@H]1OCc2ccccc2-c2ccccc2C(=O)N([C@@H](C)CO)C[C@H]1C	nt	2	nt	nt	nt	nt
Cc1noc(C)c1S(=O)(=O)Nc1ccc2c(c1)C(=O)N([C@H](C)CO)C[C@@H](C)[C@@H](CN(C)S(=O)(=O)c1cn(C)cn1)OCCCC[C@H](C)O2	nt	-2	nt	nt	nt	nt
N#CCC(=O)Nc1ccc(C(=O)OCC(=O)c2c[nH]c3ccccc23)cc1	10	24	1	7.9*	nt	nt
c1ccc2c(c1)Cc1cc(CN3CCOCC3)ccc1-2	nt	6	?	6	41	56*
c1ccc2c(Nc3nnc(-c4ccncc4)s3)cccc2c1	nt	55*	?	1	14	-2
C[C@H](CO)N1C[C@H](C)[C@H](CN(C)S(=O)(=O)c2ccccc2)Oc2ccc(NC(=O)Cn3cnnn3)cc2CC1=O	nt	-2	nt	nt	nt	nt
C[C@H](NC(=O)[C@H]1[C@H](CO)[C@H]2Cn3c(ccc(C4=CCCC4)c3=O)[C@H]2N1C)c1ccccc1	nt	6	nt	nt	nt	nt
